Experimental data reported in ChEMBL document CHEMBL2218924, “A broad activity screen in support of a chemogenomic map for kinase signalling research and drug discovery” (Biochem J, 2013).

Experiments:
[1] = target: T1, Ephrin type-B receptor 1 (Homo sapiens) (UniProt P54762); conditions: at 10 µM
T1 sequence (whole entry): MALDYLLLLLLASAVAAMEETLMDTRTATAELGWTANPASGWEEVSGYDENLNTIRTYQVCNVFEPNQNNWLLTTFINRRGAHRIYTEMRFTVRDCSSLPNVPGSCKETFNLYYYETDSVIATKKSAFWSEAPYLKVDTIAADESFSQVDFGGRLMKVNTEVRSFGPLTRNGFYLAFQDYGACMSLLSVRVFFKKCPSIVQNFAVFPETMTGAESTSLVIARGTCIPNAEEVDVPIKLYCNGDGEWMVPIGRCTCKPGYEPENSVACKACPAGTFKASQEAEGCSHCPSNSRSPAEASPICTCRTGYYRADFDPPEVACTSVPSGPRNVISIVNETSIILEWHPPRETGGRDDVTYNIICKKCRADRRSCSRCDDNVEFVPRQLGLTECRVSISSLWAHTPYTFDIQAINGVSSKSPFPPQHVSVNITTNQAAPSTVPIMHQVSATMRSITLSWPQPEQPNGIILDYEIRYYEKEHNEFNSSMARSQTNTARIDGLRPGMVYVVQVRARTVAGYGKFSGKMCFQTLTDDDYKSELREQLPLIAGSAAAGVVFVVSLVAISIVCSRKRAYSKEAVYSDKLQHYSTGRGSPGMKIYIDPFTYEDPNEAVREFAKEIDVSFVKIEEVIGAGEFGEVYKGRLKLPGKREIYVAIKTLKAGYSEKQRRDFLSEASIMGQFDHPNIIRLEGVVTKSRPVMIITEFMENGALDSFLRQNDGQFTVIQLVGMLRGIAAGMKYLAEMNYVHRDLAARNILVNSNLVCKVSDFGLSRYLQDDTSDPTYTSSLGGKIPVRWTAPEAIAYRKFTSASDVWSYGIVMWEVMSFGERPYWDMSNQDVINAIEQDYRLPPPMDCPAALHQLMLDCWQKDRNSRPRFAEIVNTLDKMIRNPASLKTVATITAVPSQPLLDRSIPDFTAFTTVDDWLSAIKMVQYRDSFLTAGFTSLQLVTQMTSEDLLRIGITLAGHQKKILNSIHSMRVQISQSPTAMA

[2] = target: T2, Ephrin type-B receptor 2 (Homo sapiens) (UniProt P29323); conditions: at 1 µM
T2 sequence (whole entry): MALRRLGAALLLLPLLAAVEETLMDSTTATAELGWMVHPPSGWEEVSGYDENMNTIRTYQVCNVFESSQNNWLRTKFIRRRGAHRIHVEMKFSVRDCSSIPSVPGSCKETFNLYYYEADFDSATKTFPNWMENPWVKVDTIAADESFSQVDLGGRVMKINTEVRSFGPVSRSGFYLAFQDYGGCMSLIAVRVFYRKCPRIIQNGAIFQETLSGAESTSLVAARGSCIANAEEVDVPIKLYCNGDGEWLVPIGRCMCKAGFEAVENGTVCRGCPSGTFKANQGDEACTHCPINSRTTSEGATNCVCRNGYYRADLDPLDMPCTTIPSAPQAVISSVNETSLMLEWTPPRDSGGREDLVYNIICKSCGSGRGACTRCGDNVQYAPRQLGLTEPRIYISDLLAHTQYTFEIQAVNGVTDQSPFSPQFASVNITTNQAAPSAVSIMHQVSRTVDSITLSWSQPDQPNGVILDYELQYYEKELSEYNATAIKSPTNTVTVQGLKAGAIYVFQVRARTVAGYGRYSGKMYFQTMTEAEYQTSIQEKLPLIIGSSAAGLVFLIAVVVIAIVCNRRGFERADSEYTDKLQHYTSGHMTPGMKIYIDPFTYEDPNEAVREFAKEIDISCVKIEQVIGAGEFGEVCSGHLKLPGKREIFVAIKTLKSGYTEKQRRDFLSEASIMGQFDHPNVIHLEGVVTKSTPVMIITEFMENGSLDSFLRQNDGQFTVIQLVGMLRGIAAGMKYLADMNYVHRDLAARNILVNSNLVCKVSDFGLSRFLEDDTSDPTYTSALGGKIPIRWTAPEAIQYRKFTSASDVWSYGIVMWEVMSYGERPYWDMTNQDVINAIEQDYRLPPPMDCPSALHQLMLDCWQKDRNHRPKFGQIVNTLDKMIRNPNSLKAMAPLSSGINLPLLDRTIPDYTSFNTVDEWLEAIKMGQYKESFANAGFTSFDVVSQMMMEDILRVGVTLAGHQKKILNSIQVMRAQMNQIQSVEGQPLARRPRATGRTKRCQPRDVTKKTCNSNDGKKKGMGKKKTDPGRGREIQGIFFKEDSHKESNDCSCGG

[3] = target: T2, Ephrin type-B receptor 2 (Homo sapiens); conditions: at 10 µM
[4] = target: T3, Ephrin type-B receptor 3 (Homo sapiens) (UniProt P54753); conditions: at 1 µM
T3 sequence (whole entry): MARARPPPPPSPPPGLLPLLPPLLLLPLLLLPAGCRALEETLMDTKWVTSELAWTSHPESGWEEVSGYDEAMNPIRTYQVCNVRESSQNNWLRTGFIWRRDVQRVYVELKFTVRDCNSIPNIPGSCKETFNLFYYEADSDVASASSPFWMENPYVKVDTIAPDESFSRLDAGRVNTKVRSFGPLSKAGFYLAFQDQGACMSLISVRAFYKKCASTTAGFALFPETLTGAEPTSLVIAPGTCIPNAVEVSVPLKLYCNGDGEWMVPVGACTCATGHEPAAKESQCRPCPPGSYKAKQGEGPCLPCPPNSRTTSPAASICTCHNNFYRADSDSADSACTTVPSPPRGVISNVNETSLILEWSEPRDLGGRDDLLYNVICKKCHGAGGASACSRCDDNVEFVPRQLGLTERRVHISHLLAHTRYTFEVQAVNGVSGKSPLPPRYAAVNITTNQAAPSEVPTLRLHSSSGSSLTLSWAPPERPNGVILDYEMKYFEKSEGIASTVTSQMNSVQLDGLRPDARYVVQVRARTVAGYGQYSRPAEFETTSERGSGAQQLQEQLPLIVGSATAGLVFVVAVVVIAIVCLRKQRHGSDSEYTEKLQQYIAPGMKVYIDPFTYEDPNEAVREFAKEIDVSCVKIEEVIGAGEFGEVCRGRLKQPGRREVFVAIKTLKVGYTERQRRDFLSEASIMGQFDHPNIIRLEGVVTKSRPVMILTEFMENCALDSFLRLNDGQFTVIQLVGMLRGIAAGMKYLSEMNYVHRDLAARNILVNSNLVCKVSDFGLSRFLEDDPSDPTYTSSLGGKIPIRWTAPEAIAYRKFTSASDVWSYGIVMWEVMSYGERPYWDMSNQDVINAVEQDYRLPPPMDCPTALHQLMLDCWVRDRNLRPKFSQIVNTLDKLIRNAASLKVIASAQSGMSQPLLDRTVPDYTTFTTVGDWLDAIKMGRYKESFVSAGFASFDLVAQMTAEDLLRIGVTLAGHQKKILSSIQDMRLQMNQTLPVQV

[5] = target: T3, Ephrin type-B receptor 3 (Homo sapiens); conditions: at 10 µM
[6] = target: T4, Ephrin type-B receptor 4 (Homo sapiens) (UniProt P54760); conditions: at 1 µM
T4 sequence (whole entry): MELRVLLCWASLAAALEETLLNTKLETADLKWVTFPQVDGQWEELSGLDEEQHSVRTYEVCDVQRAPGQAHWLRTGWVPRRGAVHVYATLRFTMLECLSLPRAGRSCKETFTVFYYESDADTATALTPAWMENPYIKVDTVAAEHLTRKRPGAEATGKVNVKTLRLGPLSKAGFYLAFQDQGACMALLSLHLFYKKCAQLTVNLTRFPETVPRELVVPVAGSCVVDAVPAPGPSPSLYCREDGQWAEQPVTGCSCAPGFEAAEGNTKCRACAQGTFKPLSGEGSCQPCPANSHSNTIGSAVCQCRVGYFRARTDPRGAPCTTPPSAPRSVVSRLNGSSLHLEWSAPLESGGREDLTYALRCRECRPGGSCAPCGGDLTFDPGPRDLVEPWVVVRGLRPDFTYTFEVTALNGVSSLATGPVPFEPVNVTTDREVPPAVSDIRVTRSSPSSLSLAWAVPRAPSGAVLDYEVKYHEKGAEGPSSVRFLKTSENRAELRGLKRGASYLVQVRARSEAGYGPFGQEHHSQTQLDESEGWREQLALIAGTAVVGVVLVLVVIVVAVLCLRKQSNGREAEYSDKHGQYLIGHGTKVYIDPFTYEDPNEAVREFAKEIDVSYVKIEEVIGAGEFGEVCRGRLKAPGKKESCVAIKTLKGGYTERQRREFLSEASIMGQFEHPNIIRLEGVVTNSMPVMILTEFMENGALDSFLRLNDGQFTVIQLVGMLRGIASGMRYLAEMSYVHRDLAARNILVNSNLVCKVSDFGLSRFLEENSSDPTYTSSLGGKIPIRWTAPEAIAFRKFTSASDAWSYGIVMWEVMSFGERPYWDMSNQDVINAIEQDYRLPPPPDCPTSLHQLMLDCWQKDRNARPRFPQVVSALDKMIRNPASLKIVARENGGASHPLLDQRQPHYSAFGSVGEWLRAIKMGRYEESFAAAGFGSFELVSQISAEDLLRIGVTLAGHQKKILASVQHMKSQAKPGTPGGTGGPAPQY

[7] = target: T4, Ephrin type-B receptor 4 (Homo sapiens); conditions: at 10 µM
[8] = target: Receptor tyrosine-protein kinase erbB-4 (Homo sapiens) (UniProt Q15303); conditions: at 1 µM
Receptor tyrosine-protein kinase erbB-4 (Homo sapiens), sequence (Q15303 whole entry): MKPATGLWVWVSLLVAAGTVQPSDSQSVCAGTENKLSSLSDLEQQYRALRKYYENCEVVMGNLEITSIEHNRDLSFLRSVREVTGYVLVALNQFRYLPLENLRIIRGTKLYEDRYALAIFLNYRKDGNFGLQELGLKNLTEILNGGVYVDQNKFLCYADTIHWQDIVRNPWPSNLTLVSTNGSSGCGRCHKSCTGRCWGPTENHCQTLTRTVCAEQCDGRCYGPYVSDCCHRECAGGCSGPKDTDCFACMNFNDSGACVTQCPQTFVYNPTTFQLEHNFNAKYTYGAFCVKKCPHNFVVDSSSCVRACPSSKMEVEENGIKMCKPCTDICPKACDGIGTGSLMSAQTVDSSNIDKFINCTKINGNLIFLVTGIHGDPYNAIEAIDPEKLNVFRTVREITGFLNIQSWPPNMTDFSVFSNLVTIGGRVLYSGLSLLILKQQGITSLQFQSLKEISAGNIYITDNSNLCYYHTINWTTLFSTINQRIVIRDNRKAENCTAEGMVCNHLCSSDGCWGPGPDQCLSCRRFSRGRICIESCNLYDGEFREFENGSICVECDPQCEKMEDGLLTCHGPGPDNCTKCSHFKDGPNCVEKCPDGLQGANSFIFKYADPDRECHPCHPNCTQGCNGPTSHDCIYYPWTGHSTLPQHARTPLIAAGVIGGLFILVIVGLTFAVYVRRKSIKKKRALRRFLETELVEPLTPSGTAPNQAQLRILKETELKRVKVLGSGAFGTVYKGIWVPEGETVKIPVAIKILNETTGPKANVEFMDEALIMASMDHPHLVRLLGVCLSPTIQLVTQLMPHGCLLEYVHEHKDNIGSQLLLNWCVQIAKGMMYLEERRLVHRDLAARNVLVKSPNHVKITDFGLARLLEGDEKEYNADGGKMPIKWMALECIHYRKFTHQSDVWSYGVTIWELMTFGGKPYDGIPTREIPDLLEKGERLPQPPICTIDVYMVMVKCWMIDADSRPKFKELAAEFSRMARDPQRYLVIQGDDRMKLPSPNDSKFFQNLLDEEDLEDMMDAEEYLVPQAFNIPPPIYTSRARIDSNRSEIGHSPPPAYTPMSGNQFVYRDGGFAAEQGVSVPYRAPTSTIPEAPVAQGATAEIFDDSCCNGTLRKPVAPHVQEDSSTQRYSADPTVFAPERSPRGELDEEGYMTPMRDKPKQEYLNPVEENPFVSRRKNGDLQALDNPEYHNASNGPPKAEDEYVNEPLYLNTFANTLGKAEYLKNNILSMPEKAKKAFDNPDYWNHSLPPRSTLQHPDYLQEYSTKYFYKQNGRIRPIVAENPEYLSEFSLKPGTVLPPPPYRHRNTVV

[9] = target: Receptor tyrosine-protein kinase erbB-4 (Homo sapiens) (UniProt Q15303); conditions: at 10 µM
[10] = target: Focal adhesion kinase 1 (Homo sapiens) (UniProt Q05397); conditions: at 1 µM
Focal adhesion kinase 1 (Homo sapiens), sequence (Q05397 2-1052 limits assumed): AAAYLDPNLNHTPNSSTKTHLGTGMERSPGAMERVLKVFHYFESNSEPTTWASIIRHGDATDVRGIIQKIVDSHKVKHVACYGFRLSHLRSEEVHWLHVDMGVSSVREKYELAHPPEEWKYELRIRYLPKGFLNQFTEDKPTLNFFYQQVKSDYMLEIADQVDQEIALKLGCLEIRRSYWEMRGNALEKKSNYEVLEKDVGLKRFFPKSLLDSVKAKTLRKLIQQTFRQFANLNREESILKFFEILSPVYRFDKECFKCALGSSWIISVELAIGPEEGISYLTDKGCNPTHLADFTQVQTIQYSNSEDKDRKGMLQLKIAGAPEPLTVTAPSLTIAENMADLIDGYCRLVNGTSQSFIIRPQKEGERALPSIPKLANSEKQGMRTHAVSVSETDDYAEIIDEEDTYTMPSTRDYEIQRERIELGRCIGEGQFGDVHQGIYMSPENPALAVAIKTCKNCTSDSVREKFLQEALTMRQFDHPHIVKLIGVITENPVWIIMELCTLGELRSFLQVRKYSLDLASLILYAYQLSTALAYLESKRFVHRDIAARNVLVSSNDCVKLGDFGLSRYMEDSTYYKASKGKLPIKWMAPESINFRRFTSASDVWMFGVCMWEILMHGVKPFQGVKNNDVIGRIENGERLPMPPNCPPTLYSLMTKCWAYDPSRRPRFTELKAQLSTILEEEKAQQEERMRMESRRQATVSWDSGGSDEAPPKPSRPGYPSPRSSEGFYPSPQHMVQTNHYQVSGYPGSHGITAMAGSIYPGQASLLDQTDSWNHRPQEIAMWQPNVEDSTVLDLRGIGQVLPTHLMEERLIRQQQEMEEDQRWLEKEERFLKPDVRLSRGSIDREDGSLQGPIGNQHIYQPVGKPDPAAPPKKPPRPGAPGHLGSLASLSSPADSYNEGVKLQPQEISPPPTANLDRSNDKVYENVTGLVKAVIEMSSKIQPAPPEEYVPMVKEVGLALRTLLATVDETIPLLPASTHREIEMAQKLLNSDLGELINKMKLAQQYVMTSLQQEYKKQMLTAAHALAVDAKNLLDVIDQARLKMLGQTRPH

SMILES	residual activity [1] [%]	residual activity [2] [%]	residual activity [3] [%]	residual activity [4]	residual activity [5] [%]	residual activity [6] [%]	residual activity [7] [%]	residual activity [8] [%]	residual activity [9] [%]	residual activity [10] [%]
COC(=O)[C@@]1(O)C[C@H]2O[C@]1(C)n1c3ccccc3c3c4c(c5c6ccccc6n2c5c31)C(=O)NC4	4	114	55	110% (inactive)	100	71	22	64	19	39
CC(C)[C@H](CO)Nc1nc(Nc2cccc(Cl)c2)c2ncn(C(C)C)c2n1	15	71	3	–	–	37	4	–	–	65
COc1cc(OC)c(/C=C2\C(=O)Nc3ccccc32)c(OC)c1	88	–	–	124% (inactive)	107	86	82	–	106	92
CCc1nc(-c2ccc(OC)cc2)[nH]c1-c1ccncc1	–	120	115	110% (inactive)	111	112	101	–	108	115
O=c1[nH]c2ccccc2n1C1CCN(Cc2ccc(-c3nc4cc5[nH]cnc5cc4nc3-c3ccccc3)cc2)CC1	76	119	90	123% (inactive)	105	109	117	99	61	143
O=[N+]([O-])/C=C/c1ccc2c(c1)OCO2	116	116	124	117% (inactive)	111	114	127	86	101	141
COc1ccc2c(c[n+](C)c3c4cc5c(cc4ccc23)OCO5)c1OC	91	121	121	126% (inactive)	133	94	119	96	79	140
O=C1c2ccccc2-c2nc3nnnn3nc21	–	–	138	108% (inactive)	133	118	115	106	–	–
